From the supplement of paper PMC12636033
± gives the standard deviation of the averaged measurements. Whole data set: some 33,000 sequences, median “E-score (rank enrichment, -0.5 to 0.5)” near -0.0075, cut for the highest 2% near 0.23. For the sample, the highest values were picked, then their nearest neighbours and some sequences at random.

system: WT Max(13-93) synthetic (M65Nle); assay: PBM 8-mer E-score (E-score (rank enrichment, -0.5 to 0.5)); higher = stronger preferential binding
Experimental: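 Protein binding microarray (universal PBM chip covering all 10-mers in fixed probe flanks) with chemically synthesized human Max(13-93) bHLH-LZ analogs (not full-length Max) bearing noncanonical residues (hArg, Tha, Aib, Nle at 65) and aromatic Cys staples. Read-out per 8-mer (and its reverse complement): E-score (rank-based enrichment, -0.5 to 0.5) and Z-score of median probe intensity.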

Sequence	PBM 8-mer E-score
ACTAATAA	0.182 ± 0.058
ATATGTGA	0.278 ± 0.14
CAAGGCTA	-0.0688 ± 0.18
ACACACAA	0.0899 ± 0.06
AAGGACAA	-0.103 ± 0.0038
ACAGTATG	0.135 ± 0.041
TCGGTAGA	-0.128 ± 0.0077
AGATAACG	0.256 ± 0.041
AACGAAGA	0.0931 ± 0.055
CACCACCA	-0.0146 ± 0.046
AAAGACAC	0.279 ± 0.032
ATGCGCAC	0.102 ± 0.09
GCTATATA	0.146 ± 0.04
ATCTCAAA	-0.0195 ± 0.13
ACAATGTA	0.239 ± 0.034
CATGCTAG	0.241 ± 0.034
GCCACTGA	-0.158 ± 0.074
ACGTGTGG	0.3 ± 0.048
CATTATTA	0.262 ± 0.0081
CCTGCCGC	-0.2994 ± 0.0014
AGTCGTTC	-0.143 ± 0.11
CTATGTGC	0.0889 ± 0.047
ACATTATA	0.158 ± 0.0021
AGACACCC	-0.159 ± 0.022
AAATAAGT	0.126 ± 0.0013

Sequence	PBM 8-mer E-score
ATACACGA	0.194 ± 0.032
CACGGTCG	-0.27 ± 0.0093
CGCTGCGC	-0.152 ± 0.14
CATGCTCG	0.188 ± 0.038
CATTATCG	-0.0926 ± 0.0027
GGTTTCAA	0.077 ± 0.0057
TATCTGCA	0.0121 ± 0.066
AGTTATAA	0.132 ± 0.08
CCATAACC	0.145 ± 0.0043
CTATATAA	0.0196 ± 0.063
ATGTTTGG	0.147 ± 0.042
ACGTGTCG	0.339 ± 0.0083
CATGCAAC	0.287 ± 0.054
TGCGTACA	0.188 ± 0.13
ACAATACA	0.106 ± 0.079
CACATGAA	0.1797 ± 0.00019
ACGAGGCC	-0.0195 ± 0.14
CTGTTTAC	0.0925 ± 0.099
ACATACAG	0.219 ± 0.059
GCGCTAAC	-0.0628 ± 0.026
AAAGGTGA	0.0498 ± 0.1
AAATGACA	0.248 ± 0.04
AAGCGGGT	-0.0582 ± 0.061
AACATGGC	0.118 ± 0.02
ACGTGACA	0.366 ± 0.014

Sequence	PBM 8-mer E-score
ATGATCGC	-5e-06 ± 0.043
GCGTCGAA	0.00213 ± 0.017
ACGCGTGA	0.219 ± 0.081
CAAGTAGC	-0.0222 ± 0.13
GAACGTGA	-0.00116 ± 0.019
ACATGTGC	0.359 ± 0.0051
ACCAATAT	0.175 ± 0.057
CCCATGGG	-0.0583 ± 0.12
CGTGCCGC	0.0425 ± 0.15
ATGTGATA	0.259 ± 0.018
AACCACAT	0.282 ± 0.045
AAGTCCGG	-0.0703 ± 0.083
GTTTCCAA	0.0481 ± 0.061
ACACGTAC	0.159 ± 0.044
ACCCTTAC	0.0907 ± 0.047
CCCCTCCG	0.044 ± 0.086
ATGTATGC	0.166 ± 0.0091
ATACGATC	-0.0258 ± 0.1
ATGAATGA	0.126 ± 0.034
TTATAAAA	0.215 ± 0.03
ATCCATCG	-0.21 ± 0.014
CAATGTAC	0.0304 ± 0.16
ATGTGCAC	0.29 ± 0.059
CTGATCCA	0.0725 ± 0.042
CGACACCG	-0.265 ± 0.12

Sequence	PBM 8-mer E-score
TACATGTA	0.308 ± 0.042
CGTTCATC	0.0464 ± 0.14
ATAAATTG	0.0667 ± 0.085
ATACATTG	0.168 ± 0.05
GAGAGGTA	-0.0899 ± 0.13
ACCCACGC	0.113 ± 0.11
GACATGGC	0.073 ± 0.098
CATTCATA	0.243 ± 0.071
AACCACGA	0.198 ± 0.016
CTAAGTTA	-0.011 ± 0.089
CACATGCC	0.258 ± 0.024
ACCGCGTC	-0.117 ± 0.08
ACACACAT	0.208 ± 0.024
GAAGTAAC	0.0916 ± 0.087
CAGTGAAC	0.0267 ± 0.035
AGCACATG	0.343 ± 0.004
CAATAAAC	0.139 ± 0.04
AGTGTGTA	0.101 ± 0.012
TGTGTTAA	0.226 ± 0.034
AACGTGAC	0.205 ± 0.016
AATGGAAG	0.0617 ± 0.11
AAGTCCGC	-0.204 ± 0.041
CATAATAG	0.241 ± 0.027
ACATGTCC	0.212 ± 0.03
CTACAAAA	0.0614 ± 0.0036

Sequence	PBM 8-mer E-score
GCGTGGCC	0.0675 ± 0.016
CTTAATTA	0.0675 ± 0.075
CGCTCGCC	-0.158 ± 0.02
AGAACTGC	-0.0987 ± 0.0029
CACGCGGA	0.351 ± 0.014
CTCCTGTC	-0.0511 ± 0.018
ACAAACAG	-0.0244 ± 0.058
ACGCCTTA	-0.0494 ± 0.025
GTATGTAA	0.288 ± 0.0084
ACGTGACG	0.321 ± 0.039
CACGCGCA	0.149 ± 0.079
CTTTGTTA	0.195 ± 0.042
ACACACGG	-0.09 ± 0.023
GTGCCTCA	-0.133 ± 0.12
GATGTCAA	0.0342 ± 0.06
AACTACAG	-0.0267 ± 0.018
CCATGGTA	0.0299 ± 0.078
CGTATTTA	0.285 ± 0.056
ATACAAAC	0.212 ± 0.016
ACAAAAAT	0.111 ± 0.084
ACATGTCA	0.204 ± 0.057
CCCGGAAG	-0.252 ± 0.034
ATGACAGG	0.0387 ± 0.051
CAAATATA	0.137 ± 0.06
ACATAAAG	0.197 ± 0.04

Sequence	PBM 8-mer E-score
GATTCCCA	-0.0229 ± 0.034
ATAAATAA	0.157 ± 0.031
CGATTAGC	-0.18 ± 0.11
AATTATCA	0.273 ± 0.083
GGGATGAA	-0.0123 ± 0.093
TCATACGA	0.115 ± 0.021
AGTTTAAA	0.164 ± 0.0074
CCTGTGCG	-0.0525 ± 0.063
ACAAAAAA	0.251 ± 0.016
AACACATT	0.13 ± 0.017
CCATGTAG	0.14 ± 0.045
GCTGGCCA	-0.0533 ± 0.076
AAAACGTC	0.0934 ± 0.022
AATGATAG	0.166 ± 0.08
CGATTTCC	-0.13 ± 0.008
CATGCTCA	0.281 ± 0.034
TATAACAA	0.24 ± 0.026
ATCATAAT	0.269 ± 0.033
AGGGGTCC	-0.221 ± 0.0076
AAGTGGTG	-0.0214 ± 0.11
ATTGATTA	0.0358 ± 0.11
AGGTGATA	-0.0245 ± 0.055
CCCCTAGA	0.0696 ± 0.042
AGATGTGC	0.0526 ± 0.076
CATGGAAC	0.0484 ± 0.039

Sequence	PBM 8-mer E-score
AAGGCTCT	-0.0744 ± 0.037
ATATGTCA	0.1 ± 0.073
CCTAAGGA	0.089 ± 0.0031
AGATGACT	-0.172 ± 0.045
ACAACGTA	0.024 ± 0.002
CCATGTAA	0.0612 ± 0.026
CAAGGCCA	0.0607 ± 0.0078
GGATGACA	-0.00576 ± 0.064
ATGCATGG	0.156 ± 0.079
ATTTTATA	0.229 ± 0.058
TCGGTTCA	-0.0182 ± 0.1
CCTAATTA	0.138 ± 0.094
AACCACAC	0.173 ± 0.0082
ACGTGTGC	0.348 ± 0.0039
TCAGTACA	-0.0447 ± 0.075
AGACAACC	0.0303 ± 0.033
ATGCAGTG	0.0344 ± 0.068
CAATAATC	0.00647 ± 0.1
CTAACTAC	-0.0993 ± 0.059
ACGCCCTC	0.0691 ± 0.11
GTATAAAA	0.2289 ± 0.0018
ACGCTACA	0.275 ± 0.013
CATGCTAC	0.0659 ± 0.14
ATGACACA	0.236 ± 0.042
